Bioassay records: PubChem, several laboratories
Rows were chosen to be rich in hits. Some 2.8% of all compounds tested hit in one or more screens of this group.
SKKanGAS inh: inhibitors of SKKanGAS S. pyogenes growth in kanamycin (SK-promoter or general growth effect); BacTiter-Glo, 6 h; inhibition, % at 7.5 µM; actives 1.3% (n = 300,000); AID 1662;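 active = mean replicate score, as percent of positive control median, at least 50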;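 note: strain carries kanamycin resistance gene driven by streptokinase promoter and grows in 40 µg/ml kanamycin; loss of luminescence reflects streptokinase promoter inhibition or plain growth inhibition; 0% = median of DMSO wells and 100% = positive control at its reference dose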
Granule exo inh: lytic granule exocytosis inhibition | TALL-104 LAMP-1 surface exposure, flow cytometry; cells stimulated with thapsigargin and PMA | inhibition, % at 10 µM | actives 0.66% (n = 360,000) | AID 651702;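 active = inhibition above about 55%, limit read from the data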
IDE cell activ: IDE (human) activation, cell-based; activation, % at 5.96 µM; P14735; HEK cells, FAbeta-B cleavage, fluorescence polarization; 0% vehicle, 100% cell-free pure enzyme wells; AID 493087; actives 0.073% (n = 340,000);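 active = activation above the mean of all tested compounds plus 3 SD, set per screening campaign, cut at about 17% in these data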
PP5 primary: inhibitors of human protein phosphatase 5 (PP5); purified PP5c, OMFP substrate fluorescence; inhibition, % at 6.7 µM; actives 0.18% (n = 320,000);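 active = inhibition above the campaign's mean inhibition across all tested compounds plus 3 SD, cut at about 9.5% in these data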;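 note: 0% = DMSO only and 100% = 100 µM cantharidin control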
IDE inh: cellular human IDE inhibition; inhibition, % at 5.59 µM; P14735; HEK cells, FAbetaB cleavage, fluorescence polarization; actives 0.41% (n = 320,000);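 active = percent inhibition above the average of all tested compounds plus 3 SD, set per screening campaign, cut at about 16% in these data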;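 note: IDE supplied by intact live HEK cells; FP after avidin binding of uncleaved biotin substrate so inhibition keeps polarization high; 0% = DMSO wells and 100% = 60 µM reference IDE inhibitor Ii1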
PP1 inh: blocks human PP1-alpha phosphatase, a PP5 counter-screen; P62136; purified PP1alpha, OMFP fluorescence; AID 2235; inhibition, % at 6.7 µM; actives 0.9% (n = 320,000);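 active = inhibition above the mean inhibition of all tested compounds plus 3 SD, computed separately for each screening campaign, cut at about 15% in these data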
Granule exo CP1: lytic granule exocytosis inhibition | TALL-104 cells, LAMP-1 externalization, flow cytometry; stimulated with PMA plus thapsigargin | shares compounds with Granule exo inh | AID 651954 | inhibition, % at 10 µM | actives 11% (n = 1,500); in the data active = inhibition above about 60%;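 note: 0% = stimulated vehicle wells and 100% = unstimulated wells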
Active calls of the source: *; . = not tested or not shown.

SMILES | SKKanGAS inh | Granule exo inh | IDE cell activ | PP5 primary | IDE inh | PP1 inh | Granule exo CP1
COc1ccc(F)cc1-c1cc(C(=O)NCc2ccc(C(F)(F)F)cc2)[nH]n1 | . | 73* | . | . | . | . | 36
COc1ccc(S(=O)(=O)Nc2ccccc2)cc1 | 1 | -3 | 8 | 3 | 9 | -4 | .
CCOC(=O)c1ccccc1NC(=O)C1CC(=O)N(C2CCCC2)C1 (stereo not given) | . | -4 | 0 | . | . | . | .
COc1ccc(C(=O)NCc2c(C)nn(Cc3ccccc3)c2C)cc1S(=O)(=O)N1CCOCC1 | . | 0 | 3 | 1 | 1 | -3 | .
O=C1CC(Cc2ccccc2)C(=O)N1CCc1ccc2c(c1)OCO2 (stereo not given) | -3 | 76* | 6 | 1 | 3 | 2 | -14
O=C(Nc1ccccc1Cl)c1sccc1-c1ccccc1 | 26 | 81* | 4 | 0 | 1 | 0 | -5
CCN(CC)CCSc1nnc2c3ccccc3n(CCc3ccccc3)c2n1 | 3 | 60* | 3 | 0 | -3 | 3 | -14
CCC(CC)c1nnc(NC(=O)c2cc(-c3ccccc3)nc3ccccc23)s1 | 23 | 0 | -2 | 2 | 4 | -3 | .
OC12CC3C[C@H](C1)C(N1CCOCC1)[C@@H](C3)C2 (stereo not given in full) | -1 | -3 | 1 | 3 | 0 | -1 | .
O=C(CCN1CCN(c2ccccc2)CC1)c1ccc(Cl)cc1 | 1 | 79* | -2 | -2 | 0 | 0 | 50
CCOc1cc(CNCCO)cc(Br)c1OCc1ccc(Cl)cc1 | 3 | 63* | 2 | 3 | 6 | 4 | -6
CCCCn1nnnc1C(c1cccc2ccccc12)N1CCN(C/C=C/c2ccccc2)CC1 (stereo not given) | . | 58* | . | . | . | . | 28
CCOC(=O)C1CCCCN1Cc1ccc(OC)c(OC)c1 (stereo not given) | -1 | -7 | 9 | 0 | -7 | -3 | .
OCCN1CCN(c2cc(-c3ccc4ccccc4c3)nc3ccnn23)CC1 | . | 59* | . | . | . | . | -12
Cc1c(-n2c(SCC(=O)C(C)(C)C)nc3ccccc3c2=O)c(=O)n(-c2ccccc2)n1C | 9 | 4 | 4 | -3 | -6 | 0 | .
COc1cccc(Cn2c(C(C)n3c(-c4cnccn4)nc4ccccc43)nc3ccccc32)c1 (stereo not given) | . | -7 | . | . | . | . | .
CCCOc1ccc(Oc2nc(-c3ccncc3)nc3ccccc23)cc1 | 5 | 94* | 2 | 1 | 3 | -4 | -14
CC(C)c1c(C(=O)N/N=C/c2ccc(OCc3ccccc3)cc2)nnn1-c1nonc1N | 8 | 21 | 1 | 3 | -1 | 8 | .
O=C(O)c1cccc2c1C(=O)c1ccccc1-2 | -4 | -1 | 3 | -1 | -4 | -2 | .
CCc1nc2ccc(C(=O)NC3CCN(Cc4ccccc4)CC3)cn2c1N(C)Cc1cc2ccccc2s1 | . | 59* | . | . | . | . | 65*
Cc1cc(-c2csc(NC(=O)c3cc4ccccc4o3)n2)c(C)n1C | 9 | -2 | 3 | 1 | 1 | -6 | .
Cc1nn(Cc2c(Cl)cccc2Cl)c(Cl)c1/C=N/NC(=O)c1cccnc1 | 5 | -2 | -7 | 5 | 4 | 1 | .
CCOc1ccc(S(=O)(=O)Nc2cccc(C(=O)N3CCN(c4ccccn4)CC3)c2)cc1 | . | 56* | . | . | . | . | -3
O=C(Nc1ccc2c(c1)CCC2)C1CCCN(c2ncccn2)C1 (stereo not given) | 4 | -1 | 0 | 4 | 4 | -2 | .
Fc1cccc(Cc2c(-c3ccco3)nc3ccc(Br)cn23)c1 | . | 59* | . | . | . | . | -1
SMILES | SKKanGAS inh | Granule exo inh | IDE cell activ | PP5 primary | IDE inh | PP1 inh | Granule exo CP1
Cc1cc(C)c2sc(N(CCCN(C)C)C(=O)c3ccc(S(=O)(=O)N4CCCc5ccccc54)cc3)nc2c1 | 26 | 58* | 6 | 2 | -1 | 8 | 47
O=C(O)CC(Cc1ccc(Cl)cc1)C(=O)Nc1ccc([N+](=O)[O-])cc1 (stereo not given) | -1 | 0 | 2 | 3 | 1 | -3 | .
O=C(c1ccccc1NS(=O)(=O)c1ccc(Br)s1)N1CCCC1 | 29 | -1 | 5 | 1 | -5 | 1 | .
Cc1cccc(N(C)S(=O)(=O)c2csc(C(N)=O)c2)c1 | 0 | -2 | -3 | 2 | 2 | 1 | .
OC(CCN1CCC2CCC(C2)C1)c1ccc(Br)cc1 (stereo not given) | . | 59* | 6 | . | . | . | -5
COc1cscc1C(N)=O | 2 | 1 | . | -2 | 1 | -5 | .
NS(=O)(=O)c1ccc(NC(=O)c2cc(-c3cccs3)nc3ccccc23)cc1 | -6 | -7 | -2 | 3 | 9 | 8 | .
CCN1CCN(C(=S)NC(=O)c2cccs2)CC1 | -4 | 9 | 5 | 0 | 0 | -1 | .
O=C(/C=C/c1ccccc1[N+](=O)[O-])c1ccccc1Br | 3 | 7 | -3 | 0 | 5 | -3 | .
C[C@@H](C(=O)Nc1ccc2ccccc2c1)[C@H]1C[C@]1(C)[C@H](NS(=O)(=O)c1ccccc1)c1ccccc1 | . | . | . | 3 | 0 | 2 | .
Cc1c(NC(=O)COc2cccc(Br)c2)c(=O)n(-c2ccccc2)n1C | -1 | 70* | 5 | 0 | 5 | -1 | -4
COC(=O)C1=COC(OC2OC(CO)C(O)C(O)C2O)C2C(C)CC(=O)C12 (stereo not given) | . | 5 | . | . | . | . | .
COc1ccc(-c2cc(NC=O)c3ncc(-c4cccc(OC)c4)n3c2)cc1 | . | 63* | . | . | . | . | 74*
Cc1cc(NC(=O)CSCC(=O)OCc2nnc(-c3ccc(F)cc3)o2)no1 | . | 0 | 2 | . | 2 | . | .
N#Cc1nc(COc2ccccc2Cl)oc1NCc1ccco1 | -12 | 56* | 0 | 6 | -2 | -4 | -8
Cc1ccc(-c2nc(CS(=O)CC(=O)NCCCN3CCN(Cc4ccccc4)CC3)c(C)o2)cc1 (stereo not given) | -1 | 27 | 1 | 2 | -1 | -4 | .
NC(=O)c1ccc(NC(=O)c2ccc3c(c2)CCN3S(=O)(=O)c2ccccc2)cc1 | 13 | 72* | 2 | 3 | -2 | 0 | -1
Cc1ccc(OCC(=O)c2ccc(Cl)s2)c([N+](=O)[O-])n1 | -7 | 13 | -4 | 7 | -4 | 10 | .
CSc1nc(NCc2ccco2)c2ccccc2n1 | 3 | -2 | -1 | 1 | 6 | -5 | .
CN(C)c1ccc(/C=C/c2cccc[n+]2[O-])cc1 | -4 | -7 | . | 0 | 2 | -6 | .
Cc1cc(Nc2cccc(Cl)c2)nc(NCc2ccccc2)n1 | 17 | 70* | 5 | 7 | 0 | 16* | -9
COc1cccc(OC)c1OCCCN1CCC(Cc2ccccc2)CC1 | -4 | 68* | 0 | 1 | 0 | 8 | -12
CCOC(=O)c1nnc(-c2ccc(C)cc2)nc1Oc1ccccc1Cl | 9 | 67* | 3 | 0 | -2 | -4 | 8
